Measured values: PubChem BioAssay (NCATS)
Records with an inconclusive call do not appear. The source made the active and inactive calls. Unless noted, the call rests on the fitted dose curve.

Assays:
[1] = Cell Viability - BJ (AID 421); conditions: BJ fibroblast viability, qHTS;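 further: potency means the concentration at half of the fitted maximal effect; cells exposed to compound for 40 hours at 37 °C before readout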
Summary of the method: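 Cytotoxicity in human BJ foreskin fibroblasts is scored as loss of cellular ATP after a 40-hour exposure, measured by luciferase luminescence. Controls are DMSO and 100 uM tamoxifen.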

[2] = Cell Viability - Jurkat (AID 426;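 active means dose-dependent loss of cell ATP signal giving a full or clear fitted curve, ranked by lower potency value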; further: potency means the concentration at half of the fitted maximal effect); conditions: qHTS
Summary of the method: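 Jurkat (clone E6-1, human T-cell leukemia) cells, 5000/well in complete medium, were exposed to compound for 40 hr at 37 °C. Viability was read as intracellular ATP by CellTiter-Glo luminescence; AC50 came from Hill fits of concentration-response data.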

[3] = Cell Viability - Hek293 (AID 427;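 active means compounds whose dose-response curve shows a full or clear partial loss of cell viability, called from curve shape rather than a numeric limit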;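 further: potency means the concentration at half of the fitted maximal effect; cells exposed to compound for 40 hours at 37 °C before reading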); conditions: qHTS
Summary of the method: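 qHTS, human embryonic kidney (adenovirus-transformed) cells; 40 hr cpd, 37 °C; CellTiter-Glo ATP luminescence. Norm: DMSO = 0, 100 uM tamoxifen = 100% inhibition. Hill-fit AC50.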

[4] = Cell Viability - HepG2 (AID 433); conditions: qHTS;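 further: potency means the concentration at half of the fitted maximal effect; potency for ATP loss meaning cytotoxicity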
Summary of the method: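 ATP luminescence (CellTiter-Glo) after 40 h compound exposure, 37 °C, HepG2, 1500 cells/well, complete medium. Normalized: DMSO = basal, 100 uM tamoxifen = 100% inhibition. AC50 via standard Hill equation.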

[5] = Cell Viability - MRC5 (AID 434); conditions: MRC5 lung fibroblast viability, qHTS;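 further: potency means the concentration at half of the fitted maximal effect; potency reflects cytotoxicity seen as loss of intracellular ATP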
Summary of the method: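 qHTS cytotoxicity in human lung fibroblast MRC5 cells; 40 hr treatment, 37 °C; cellular ATP by luciferase luminescence; DMSO = 0%, 100 uM tamoxifen = 100% inhibition; Hill-fit AC50.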

[6] = Cell Viability - SK-N-SH (AID 435); conditions: SK-N-SH neuroblastoma cell viability qHTS; further: potency means the concentration at half of the fitted maximal effect
Summary of the method: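 CellTiter-Glo ATP luminescence, 20 min RT read; cells pre-plated 5 hr, compound 40 hr at 37 °C, 1500 cells/well, complete medium. Normalized DMSO = 0, 100 uM tamoxifen = 100% inhibition; Hill-fit AC50.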

[7] = molecular target: Mitogen-activated protein kinase 10 (Mus musculus) (UniProt Q61831); experiment: JNK3 AlphaScreen Assay (AID 530; active means well fitted curve in either direction with a large enough effect, not every such curve was filed as active;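 further: kinase came from lysate of stimulated human HepG2 cells; signal reports phosphorylation of biotinylated GST-cJun 1-79 at Ser73 with 10 µM ATP; on the % scale 0 is the no-effect control and ±100 the full control effect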); conditions: JNK3 lysate, c-Jun phosphorylation; series mostly up to 57.1 µM
Summary of the method: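 Room-temperature AlphaScreen kinase assay; pre-activated HepG2 lysate as JNK3 source, biotin-GST-cJun(1-79) substrate, 10 uM ATP, compound 15 min preincubation.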

[8] = Cell Viability - N2a (AID 540; active means well fitted curve in the direction sought with a large enough effect; an effect the other way counts as inactive or inconclusive;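 further: plate controls were DMSO alone for no effect and tamoxifen control for full effect; nearly all actives have a fitted effect of over 45% in size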); conditions: N2a mouse neuroblastoma cell viability; activity change, negative = cytotoxicity: at 92.2 µM (top of the series)
Summary of the method: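 Mouse neuroblastoma N2a cells (1500/well) were preincubated 5 hr at 37 °C, then exposed to compounds for 40 hr at 37 °C in complete medium. Viability was read as intracellular ATP by CellTiter-Glo luminescence; AC50 from Hill fits.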

[9] = Cell Viability - NIH 3T3 (AID 541; active means well fitted curve in the direction sought with a large enough effect; an effect the other way counts as inactive or inconclusive;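 further: plate controls were DMSO alone for no effect and tamoxifen positive control for full effect; nearly all actives have a fitted effect of over 25% in size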); conditions: NIH 3T3 cell viability, qHTS; activity change, negative = cytotoxicity: at 92.2 µM (top of the series)
Summary of the method: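 NIH 3T3 mouse embryo fibroblasts (1000 cells/well) were plated in complete medium and treated with compound for 40 hr at 37 °C. Viability was read as intracellular ATP by CellTiter-Glo luminescence; AC50 values came from Hill-equation fits of concentration-response data.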

[10] = Cell Viability - HUV-EC-C (AID 542; active means well fitted curve in the direction sought with a large enough effect; an effect the other way counts as inactive or inconclusive; further: on the % scale 0 is the no-effect control and ±100 the full control effect; nearly all actives have a fitted effect of over 35% in size); conditions: HUV-EC-C endothelial cell viability, qHTS; series mostly up to 92.2 µM
Summary of the method: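 HUV-EC-C normal human vascular endothelial cells, 1000 cells/well, pre-incubated 5 hr at 37 °C, then exposed to compounds for 40 hr at 37 °C in complete medium. Viability measured as intracellular ATP by CellTiter-Glo luminescence; AC50 from Hill fits.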

NC(=O)c1ccccc1[N+](=O)[O-]
inactive: Potency [1] > 92 µM | Potency [2] > 92 µM | Potency [3] > 92 µM | Potency [4] > 92 µM | Potency [5] > 92 µM | Potency [6] > 92 µM | outcome [7] | activity change, negative = cytotoxicity [8] -5.05% | Potency [9] | Potency [10]

CC1CCCO1 (centres undefined)
inactive: Potency [1] > 92 µM | Potency [2] > 92 µM | Potency [3] > 92 µM | Potency [4] > 92 µM | Potency [5] > 92 µM | Potency [6] > 92 µM | outcome [7] | activity change, negative = cytotoxicity [8] -13.8% | Potency [9] | Potency [10]

O=C(O)CNC(=O)c1ccc(CO)o1
inactive: Potency [1] > 92 µM | Potency [2] > 92 µM | Potency [3] > 92 µM | Potency [4] > 92 µM | Potency [5] > 92 µM | Potency [6] > 92 µM | outcome [7] | activity change, negative = cytotoxicity [8] -13.4% | Potency [9] | Potency [10]

O=[N+]([O-])c1ccc(Cl)cc1Cl
inactive: Potency [1] > 92 µM | Potency [2] > 92 µM | Potency [3] > 92 µM | Potency [4] > 92 µM | Potency [5] > 92 µM | Potency [6] > 92 µM | outcome [7] | activity change, negative = cytotoxicity [8] 10.8% | Potency [9] | Potency [10]

Clc1ccc(Cl)c(Cl)c1Cl
inactive: Potency [1] > 92 µM | Potency [2] > 92 µM | Potency [3] > 92 µM | Potency [4] > 92 µM | Potency [5] > 92 µM | Potency [6] > 92 µM | outcome [7] | activity change, negative = cytotoxicity [8] -2.29% | Potency [9] | Potency [10]

Cc1ccc(CO)cc1
inactive: Potency [1] > 92 µM | Potency [2] > 92 µM | Potency [3] > 92 µM | Potency [4] > 92 µM | Potency [5] > 92 µM | Potency [6] > 92 µM | outcome [7] | activity change, negative = cytotoxicity [8] -2.9% | Potency [9] | Potency [10]

CC(=O)C1(C)CC2=C(CCCC2(C)C)CC1C (centres undefined)
inactive: Potency [1] > 92 µM | Potency [2] > 92 µM | Potency [3] > 92 µM | Potency [4] > 92 µM | Potency [5] > 92 µM | Potency [6] > 92 µM | outcome [7] | activity change, negative = cytotoxicity [8] -8.12% | Potency [9] | Potency [10]

O=C(O)CN(CC(=O)O)CC(=O)O
inactive: Potency [1] > 92 µM | Potency [2] > 92 µM | Potency [3] > 92 µM | Potency [4] > 92 µM | Potency [5] > 92 µM | Potency [6] > 92 µM | outcome [7] | activity change, negative = cytotoxicity [8] -5.01% | Potency [9] | Potency [10]

CC(C)(O)C(=O)O
inactive: Potency [1] > 92 µM | Potency [2] > 92 µM | Potency [3] > 92 µM | Potency [4] > 92 µM | Potency [5] > 92 µM | Potency [6] > 92 µM | outcome [7] | activity change, negative = cytotoxicity [8] 4.75% | Potency [9] | Potency [10]

FC(F)(F)c1cccc(Cl)c1
inactive: Potency [1] > 92 µM | Potency [2] > 92 µM | Potency [3] > 92 µM | Potency [4] > 92 µM | Potency [5] > 92 µM | Potency [6] > 92 µM | outcome [7] | activity change, negative = cytotoxicity [8] -8.83% | Potency [9] | Potency [10]

Cc1cc(C)cc([N+](=O)[O-])c1
inactive: Potency [1] > 92 µM | Potency [2] > 92 µM | Potency [3] > 92 µM | Potency [4] > 92 µM | Potency [5] > 92 µM | Potency [6] > 92 µM | outcome [7] | activity change, negative = cytotoxicity [8] -7.51% | Potency [9] | Potency [10]

CCCCC(CC)CO (centres undefined)
inactive: Potency [1] > 92 µM | Potency [2] > 92 µM | Potency [3] > 92 µM | Potency [4] > 92 µM | Potency [5] > 92 µM | Potency [6] > 92 µM | outcome [7] | activity change, negative = cytotoxicity [8] -1.19% | Potency [9] | Potency [10]

Cc1ccc2oc(=O)ccc2c1
inactive: Potency [1] > 92 µM | Potency [2] > 92 µM | Potency [3] > 92 µM | Potency [4] > 92 µM | Potency [5] > 92 µM | Potency [6] > 92 µM | outcome [7] | activity change, negative = cytotoxicity [8] -1.53% | Potency [10]

C=C(C)C1CC=C(C)C(OC(C)=O)C1 (centres undefined)
inactive: Potency [1] > 92 µM | Potency [2] > 92 µM | Potency [3] > 92 µM | Potency [4] > 92 µM | Potency [5] > 92 µM | Potency [6] > 92 µM | outcome [7] | activity change, negative = cytotoxicity [8] -2.86% | Potency [9] | Potency [10]
